# From ChEMBL document CHEMBL3988442, “University of Dundee, Small-Polar-MMV Screening Library” (2021)
# Out of some 69,000 compounds screened, about 420 (0.61%) showed an effect of 50% or more. Only a selection was taken, and strong results are over-represented in it overall.
# Target: T1, Histidine--tRNA ligase (Leishmania infantum) (UniProt A4I591)
# T1 sequence (whole entry): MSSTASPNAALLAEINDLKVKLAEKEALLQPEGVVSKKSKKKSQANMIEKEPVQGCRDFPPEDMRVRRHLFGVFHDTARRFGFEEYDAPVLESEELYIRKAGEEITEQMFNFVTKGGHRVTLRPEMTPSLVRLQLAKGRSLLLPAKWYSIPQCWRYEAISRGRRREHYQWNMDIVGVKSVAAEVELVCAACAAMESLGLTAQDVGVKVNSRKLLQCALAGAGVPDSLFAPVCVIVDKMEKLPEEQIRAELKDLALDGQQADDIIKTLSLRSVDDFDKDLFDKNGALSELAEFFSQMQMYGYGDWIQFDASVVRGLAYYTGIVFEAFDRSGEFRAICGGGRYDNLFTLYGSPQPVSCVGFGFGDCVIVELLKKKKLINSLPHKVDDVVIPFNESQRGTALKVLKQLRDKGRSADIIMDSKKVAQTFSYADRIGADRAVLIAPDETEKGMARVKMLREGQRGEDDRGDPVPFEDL
# Experiment: Leishmania infantum Histidine tRNA synthetase (LdHisRS)
# Assay type: functional
# Parameters: scale not given: in the data most compounds retested in dose-response had high values
# Conditions: 30 µM
row,Structure (SMILES),Percent Effect
1,O=C1NCCO[C@H]2CN(C(=O)Cc3ccco3)CC[C@@H]12,18%
2,Cc1cc(N2CCN(CCO)CC2)nc(-c2ccncc2)n1,20%
3,O=C([C@@H]1C[C@@H]2CCN(C3CCOCC3)C[C@H]2O1)N1CCCC1,6.94%
4,O=C1C[C@H]2[C@@H](CCN2C(=O)c2ccc[nH]2)N1CCN1CCCC1,8.06%
5,Cc1cc(=O)n(C)cc1NC(=O)Cc1ccc(C(F)(F)F)cc1,107%
6,c1ccc(-c2nnc(CN3C[C@@H]4CC[C@H](C3)N(CC3CCC3)C4)o2)cc1,21.3%
7,Cc1ncsc1CN1CC[C@H]2OCC[C@@]2(C(=O)N2CCCO2)C1,16.8%
8,O=C(N[C@@H]1CN(c2ncccn2)[C@@H]2CCCO[C@@H]21)c1cnccn1,18.9%
9,c1csc(N2CCCN(c3ncnc4sccc34)CC2)n1,22.4%
10,Cc1ncsc1CN1C[C@@H]2COC[C@]2(CNC(=O)c2ccccc2)C1,20.5%
11,COc1ccc(N)c(N2CCN(C(C)=O)CC2)n1,61.6%
12,Cc1cccc(CN2C[C@@H]3CN(C(=O)c4ccnnc4)C[C@@H]3C2=O)c1,28.6%
13,CC(C)C(=O)N1CCN(C(=O)c2cc(Cl)no2)[C@H]2CS(=O)(=O)C[C@H]21,1.61%
14,CN(Cc1ccsc1)C(=O)Nc1ccc(=O)n(C)c1,123%
15,CC(C)CCC(=O)Nc1ccc2oc(=O)n(CCN(C)C)c2c1,27.7%
16,Cc1cc(C)c(CNC(=O)N2CCCC2c2ccccn2)c(=O)[nH]1 (stereo unspecified),12.3%
17,CS(=O)(=O)N1C[C@@H]2COC[C@@H](CC(=O)N3CCCO3)[C@@H]2C1,7.89%
18,COc1ccc(NC(=O)Cn2nc(C)c(C)cc2=O)cc1,-0.8%
19,COCCn1cc(NCc2cn(C)nc2-c2ccncc2)cn1,51.8%

row,Structure (SMILES),Percent Effect
1,Cc1cc(C(=O)N2C[C@@H]3COC[C@]3(COCc3cccnc3)C2)no1,12.6%
2,CCCC(=O)N1CC[C@@H]2[C@H](CC1)N(Cc1cccnc1)CCS2(=O)=O,17.3%
3,O=C(N[C@@H]1CN(c2ncccn2)C[C@@H]2CCCO[C@@H]21)c1ccnnc1,22.9%
4,O=C(NC1CC1)[C@@H]1C[C@@H]2CCN(Cc3ccccc3)C[C@H]2O1,23%
5,CNC1CCN(C2CCN(c3ccc(-c4ccco4)cc3)CC2)CC1,42.1%
6,O=C(Nc1cccnc1)C1=Cc2ccccc2OC1,25%
7,Cn1nc2c(cc1=O)CN(CC(=O)Nc1cc(C(C)(C)C)no1)CC2,112%
8,CNc1cc(-c2cccc(CN)c2)c2cc[nH]c2n1,68.7%
9,Cn1cccc(NC(=O)NCCOCc2ccccc2)c1=O,22%
10,CCc1ccc2c(C3CN(S(C)(=O)=O)C3)ncn2c1,12.6%
11,COCCNC(=O)[C@H]1C[C@@H]2CCN(c3nncs3)C[C@H]2O1,5.77%
12,CC(C)n1nc2c(cc1=O)CN(c1ncnc3ccccc13)CC2,18.9%
13,COCc1nc(CNc2cccc(-c3csc(C)n3)c2)cs1,-6.67%
14,COc1ccc(-n2cc(CNC(=O)c3ccccn3)nn2)cc1,18.8%
15,CNc1cc(-c2ccccc2CN)c2cc[nH]c2n1,80.7%
16,CCC1=N[C@@]2(CC[C@@H]3CN(Cc4ccc(F)cc4)C[C@@H]32)C(=O)N1C,8.18%
17,Cc1ccccc1CC(C)(C)NC(=O)CCOc1cccc(C(N)=O)c1,1.3%
18,COc1ncc(NS(=O)(=O)c2ccc(F)cc2F)cn1,12.8%
19,Cc1ccc(C(=O)N2C[C@@H]3CCCO[C@@H]3[C@H](N(C)Cc3ccco3)C2)o1,3.23%

row,Structure (SMILES),Percent Effect
1,CCCn1cc(-c2cc(-c3cnc(OC)nc3)c(C#N)c(N)n2)c(C)n1,16.4%
2,CN(C)CCn1c(=O)oc2ccc(NC(=O)CC(C)(C)C)cc21,37.9%
3,Cc1nc(C(=O)N2C[C@@H]3CN(S(C)(=O)=O)CCO[C@@H]3C2)cs1,8.77%
4,N#Cc1ccsc1N1CCC(Sc2ncc[nH]2)C1=O (stereo unspecified),20.4%
5,c1ccc(Cn2cc(CNCC3CCCN3c3cccnn3)cn2)cc1 (stereo unspecified),53%
6,CNC(=O)[C@H]1CC[C@@H]2[C@@H](CCN2c2ncccn2)O1,14%
7,COCCN(C)C(=O)c1nc2c(s1)CCCN2C,24.6%
8,Cn1cc(N2C(=O)C[C@@H]3[C@@H]2CCN3C(=O)c2ccco2)cn1,16%
9,O=C(NC[C@H]1OC[C@@H]2CCN(c3ccccn3)C[C@@H]21)c1ccco1,-7.89%
10,Cn1cc(-c2c(C#N)c(N)nc3c2CCc2[nH]ccc2-3)cc1C#N,68.4%
11,CC(=O)N1CCC2(CC1)CC[C@@]1(C(=O)N(C)C)CN(S(C)(=O)=O)C[C@@H]21,13.2%
12,Cc1cc(-c2nn(C)c(Cl)c2CN2Cc3ccccc3C(O)C2)no1 (stereo unspecified),66.7%
13,Cc1cccc(CN2C[C@@H]3COC[C@]3(CNC(=O)C3CC3)C2)c1,11.9%
14,CCCC(=O)N(CCN1CCOCC1)c1nc2c(OC)ccc(C)c2s1,-3.48%
15,O=C(O)c1ccccc1-c1ccc(CN2CC(c3ccncn3)C2)o1,29.4%
16,Clc1ccc(C2(CNC3=NCCN3)CC2)cc1,18.6%
17,NC(=O)c1ccc(N2CCCCC2)c(NC(=O)c2ccc(F)cc2F)c1,18.3%
18,Cn1cccc(NC(=O)N2CCC(COCc3ccccc3)C2)c1=O (stereo unspecified),108%
